# Compound activity deposited in PubChem by National Center for Advancing Translational Sciences (NCATS).
# The full list was thinned out, with hits kept by preference.
# NS1 inh – qHTS Assay for Inhibitors of Influenza NS1 Protein Function; Potency, µM (highest dose often 46.1 µM), inactives show at the highest dose activity, positive = more growth; 270,000 tested, 0.4% active; AID 2326, 2010; also: potency is read from the fitted curve at half-maximal effect; actives are rising curves; nearly all actives have a fitted effect of over 50% in size
#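 Growth recovery, yeast-based: influenza A NS1 expressed in S. cerevisiae causes slow growth, and suppressors are detected by OD600. The parent strain without NS1 is used as positive control.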
# TbPYK inhibitor – qHTS of Trypanosoma Brucei Inhibitors. pyruvate kinase (Trypanosoma brucei), Q57TT1. TbPYK enzyme, Kinase-Glo Plus ATP luminescence, 45 min. Potency, µM (doses to about 76.8 µM), inactives show at the highest dose activity, negative = inhibition, actives largely listed as inhibitors. 410,000 tested, 0.12% active; active = well fitted curve in the direction sought with a large enough effect; an effect the other way counts as inactive or inconclusive; also: potency is read from the fitted curve at half-maximal effect; % is scaled to controls: 0 for no effect and ±100 for the full control effect; nearly all actives have a fitted effect of over 50% in size
#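 T. brucei PYK with substrate was exposed to pin-transferred compounds across a concentration series, then started with 130 uM ADP (final). After 45 min at room temperature, Kinase-Glo Plus luminescence was read, normalized and curve-fitted.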
# Cycloheximide cs – Cycloheximide Counterscreen for Small Molecule Inhibitors of Shiga Toxin. cell reporter, cycloheximide protein synthesis inhibition counterscreen. max response, %. 300,000 tested, 12% active; in the data active = max response mostly above about 13%, no sharp cut-off; inactive = mostly below about 14%; also: read at 38.3 µM for the half of the compounds with a filed dose; 0% is about no effect
# SARS PLP yeast – qHTS of Yeast-based Assay for SARS-CoV PLP. S. cerevisiae expressing SARS-CoV PLpro, growth rescue. Potency, µM (highest dose often 32.9 µM), for the others: top-dose activity, positive = growth rescue, usual class: activators. 330,000 tested, 0.19% active. AID 485353, 2010; also: potency is read from the fitted curve at half-maximal effect; 0% is about no effect; nearly all actives have a fitted effect of over 55% in size
# LmPK inh – qHTS Assay for Inhibitors of Leishmania Mexicana Pyruvate Kinase (LmPK); purified LmPK, Kinase-Glo ATP luminescence, 1 h; Potency, µM (top dose mostly 57.5 µM), for inactives: at the highest dose activity change, negative = inhibition, actives largely listed as inhibitors; 290,000 tested, 0.37% active; active = well fitted curve in the direction sought with a large enough effect; an effect the other way counts as inactive or inconclusive; also: potency is read from the fitted curve at half-maximal effect; % is scaled to controls: 0 for no effect and ±100 for the full control effect
# Target sequence (Q27686 whole entry, looked up): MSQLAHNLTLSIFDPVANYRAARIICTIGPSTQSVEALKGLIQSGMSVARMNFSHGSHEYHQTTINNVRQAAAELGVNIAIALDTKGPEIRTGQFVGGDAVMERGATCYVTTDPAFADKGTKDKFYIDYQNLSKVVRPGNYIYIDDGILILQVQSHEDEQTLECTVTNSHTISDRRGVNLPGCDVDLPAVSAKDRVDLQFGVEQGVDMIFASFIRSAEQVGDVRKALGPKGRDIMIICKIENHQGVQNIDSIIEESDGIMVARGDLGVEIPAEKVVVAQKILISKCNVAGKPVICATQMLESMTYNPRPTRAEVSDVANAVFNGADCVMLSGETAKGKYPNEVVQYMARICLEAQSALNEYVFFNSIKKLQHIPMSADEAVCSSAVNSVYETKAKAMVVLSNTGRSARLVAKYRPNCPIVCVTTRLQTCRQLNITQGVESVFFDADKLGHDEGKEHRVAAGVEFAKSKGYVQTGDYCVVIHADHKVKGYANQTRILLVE
#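 ATP generated from ADP (0.1 mM) and PEP (0.5 mM) by 0.1 nM LmPK over 1 h at room temperature (pH 7.2 imidazole buffer) was detected by coupled luciferase luminescence. Values were normalized to uninhibited and no-enzyme wells.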
# Shiga inhibitor – A qHTS for Small Molecule Inhibitors of Shiga Toxin. Vero cells, Shiga toxin protein synthesis inhibition reporter. inhibition, % at 38.7 µM. 290,000 tested, 9.2% active. AID 2315, 2010; in the data active = inhibition mostly above about 28%, no sharp cut-off; inactive = mostly below about 43%; also: 0% is about no effect
# * hit, by the source's call; u = inconclusive; x = not tested or not shown; [ ] = another dose, or the depositor's remark. Unless noted, calls follow the shape of the full dose curve.
SMILES,NS1 inh,TbPYK inhibitor,Cycloheximide cs,SARS PLP yeast,LmPK inh,Shiga inhibitor
Cc1ccc(NC(=O)c2ccc(Cl)cc2Cl)cc1O,-2%,29%,39*,-1%,-4%,94*
CC(=O)Nc1ccc(/C=N/OCC(=O)Nc2ccc(C)cc2)cc1,25%,4%,23*,8%,1%,15*
CC(=O)Nc1cccc(NC(=O)Cc2nc(-c3ccccc3)sc2-c2ccc(C)cc2)c1,u,-1%,20*,-2%,-3%,130*
COc1ccc(CN2C(=O)c3ccccc3C2=O)cc1,-16%,-2%,-2,2%,1%,-1
CO[C@H]1[C@H](O)[C@H](O[C@@H]2[C@H](Oc3cccc4c(O)c5c(=O)oc6ccc(C)c7c(=O)oc(c34)c5c67)O[C@@H](C)[C@H](O)[C@H]2O)O[C@@H](C)[C@@H]1O,-5%,x,x,x,x,x
CCCCNC(=O)c1ccc(NC(=O)C2CCCO2)cc1 (stereo not drawn),-9%,-3%,11*,0%,-3%,10
CCOC1=C2[C@@H](CN(S(=O)(=O)c3ccc(C)cc3)[C@H]2c2cccc3ccccc23)[C@H]2C(=O)N(C)C(=O)[C@H]2C1,x,4%,x,x,x,x
COc1cccc2sc3ccc(C#Cc4ccc(N)cc4)cc3c(=O)c12,-13%,3%,41*,-1%,-4%,57*
Cc1c(O[C@@H]2O[C@H](CO)[C@@H](O)[C@H](O)[C@H]2O)ccc2c1oc(=O)c1ccccc12,6%,4%,15*,9%,0%,48
Cc1ccccc1-c1nc2sc(C)c(C)c2c(=O)o1,15%,-2%,17*,3%,-1%,x
COc1ccc2nc(SCC(=O)NC(C)(C)C)[nH]c2c1,-1%,-14%,8,2%,1%,56
FC(F)(F)c1cccc(NC(=S)NNC(=S)Nc2cccc(C(F)(F)F)c2)c1,-61%,x,10,-7%,12%,22
C=CCn1c(SCC(=O)NC2CCCC2)nc2c([nH]c3ccccc32)c1=O,13%,-7%,-2,-6%,-2%,20
Cc1ccc(NC(=O)CSc2ccccc2NC(=O)c2ccccc2)cc1Cl,3%,17%,34*,-10%,1%,18
c1ccc2c(-c3nnc(SCc4cn5ccccc5n4)o3)c[nH]c2c1,-1%,-1%,7,-6%,0%,15
CC(=O)Nc1cccc(NC(=O)C2CCCO2)c1 (stereo not drawn),x,2%,x,x,x,x
O=C(N=C1SCC(=O)N1c1ccccc1Cl)c1ccccc1,x,-6%,35*,0%,2%,73*
COc1ccc2c(c1)CCc1cn[nH]c1-2,0%,-3%,13*,-3%,-1%,23
O=C(NCCC(=O)N1CCN(c2ccccn2)CC1)c1ccc(Cl)cc1,x,4%,x,-4%,x,x
COc1cccc2oc(-c3ccco3)cc(=O)c12,-18%,-10%,30*,-16%,-27%,24
O=[n+]1c2c(n([O-])c3cc(F)c(N4CCCC4)cc31)CCC2,-6%,-2%,x,x,x,x
CCOc1ccc2nc(N3CCCC(C(=O)NCCCOC)C3)sc2c1 (stereo not drawn),x,-9%,x,x,x,x
Cc1cnn(-c2cc(N/N=C/c3ccccc3F)ncn2)c1,2%,-7%,-4,-6%,0%,-10
CC1CCN(C(=O)c2c(NC(=O)c3ccccc3F)sc3c2CCC(C(C)(C)C)C3)CC1 (stereo not drawn),x,-15%,x,x,x,x
CC1(C(=O)NS(=O)(=O)c2ccc(Cl)cc2)CCN1C(=O)CC1CC1 (stereo not drawn),x,0%,x,x,x,x
SMILES,NS1 inh,TbPYK inhibitor,Cycloheximide cs,SARS PLP yeast,LmPK inh,Shiga inhibitor
Cc1ccn2cc(-c3ccc4c(c3)NC(=O)CO4)nc2c1,x,1%,32,-2%,-4%,75*
COc1cccc(N(C(=O)c2ccco2)C(C(=O)NC2CCCC2)c2ccc(N(C)C)cc2)c1 (stereo not drawn),-19%,-7%,20*,u,0%,17
CC(=O)n1cc(N(C(=O)CCl)c2ccc(C)cc2)c2ccccc21,-5%,-1%,22*,-2%,7%,4
CCOC(=O)c1[nH]c(C)c(C(=O)Nc2ccc3c(c2)OCCO3)c1C,-3%,-7%,48*,0%,0%,52*
Cc1ccc(NC(=O)C=NOCC(=O)Nc2cc(C)cc(C)c2)cc1,x,6%,x,-3%,x,x
O=C(Nc1cccc(-n2cnnn2)c1)c1ccoc1COc1ccc(Cl)cc1,13%,0%,-3,-1%,-5%,-1
Nc1c2nc(-c3ccccc3Cl)[nH]c(=O)c2nc(=O)n1-c1ccccc1,-5%,-3%,22*,1%,1%,58*
O=C(Nc1ccc(C(=O)N2CCCc3ccccc32)cc1)c1cccs1,-12%,3%,-1,-6%,0%,12
COc1ccc(Cn2nnnc2C(CC(C)C)N2CCC(C(N)=O)CC2)cc1 (stereo not drawn),-4%,-16%,44*,0%,1%,77*
CC(C)C(=O)N1CCCC1(C)C(=O)N(C)Cc1cccc2ccccc12 (stereo not drawn),x,0%,x,x,x,x
COc1ccccc1NC(=O)Nc1nc(C(N)C(C)C)cs1 (stereo not drawn),x,0%,x,x,x,x
CCOC(=O)/C=C/C(=O)Nc1cccc([N+](=O)[O-])c1,-51%,u,38*,-110%,-4%,49
CC(C)=CCC/C(C)=C\CC/C(C)=C\CC/C=C(\C)CC/C=C(\C)CCC=C(C)C,x,-2%,x,x,x,x
CC1=C(C(=O)Nc2ccccc2)C(c2ccccn2)n2nc(SCc3ccccc3)nc2N1 (stereo not drawn),x,1%,x,x,x,x
C=CCn1c(O)c(/C(C)=N/NC(=S)Nc2ccccc2)c(=O)[nH]c1=O,-1%,-33%,27*,0%,4%,60*
Nc1nc2ccc(Cl)cc2o1,x,2%,x,x,x,x
Cc1nc(-c2ccc(C(=O)NCCO)cc2)cs1,x,0%,37*,3%,6%,40
Brc1ccc(-c2csc(Nc3nc(-c4ccc(Br)cc4)cs3)n2)cc1,u,-4%,22*,-2%,1%,42
COc1cc(CN2C[C@@H](CO)O[C@@H](n3cnc4c(NCc5ccncc5)ncnc43)C2)cc(OC)c1OC,x,-4%,x,x,x,x
